The nature of experiment [1]: NCI Yeast Anticancer Drug Screen. Data for the rad50 strain (AID 155).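 Note: 0% = growth of vehicle-only cultures of the same strain.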 As to conditions: S. cerevisiae rad50 strain growth inhibition; at 50.0 µM; hits give high values. The method, boiled down:
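Vehicle-treated cultures provide the reference for the growth inhibition reported for compound-exposed, repair-deficient yeast.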

Experiment [2] is described as follows: NCI Yeast Anticancer Drug Screen. Data for the mec2-1 strain (AID 157). The following applies: S. cerevisiae mec2-1 strain, at 50.0 µM, hits give high values. The method, boiled down:
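Yeast mec2-1 mutant treated with compound. Readout: growth inhibition vs vehicle controls.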

Experiment [3] in a line: NCI Yeast Anticancer Drug Screen. Data for the sgs1 mgt1 strain (AID 161).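 Note: 0% = growth of cultures given vehicle only.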 As to conditions: S. cerevisiae sgs1 mgt1 strain, at 50.0 µM, hits give high values. The method, boiled down: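 Mutant yeast exposed to compound; growth scored against vehicle-only wells.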
A short description of experiment [4]: NCI Yeast Anticancer Drug Screen. Data for the cln2 rad14 strain (AID 165).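 Note: 0% = growth equal to vehicle treated cultures.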 As to conditions: S. cerevisiae cln2 rad14 strain, at 50.0 µM, hits give high values. The method, boiled down:
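cln2 rad14 yeast strain; compound exposure; growth inhibition read vs vehicle controls.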

Experiment [5] can be described thus: NCI Yeast Anticancer Drug Screen. Data for the bub3 strain (AID 167). As to conditions: S. cerevisiae bub3 mutant strain, at 50.0 µM, hits give high values. The method, boiled down:
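Mutant yeast screening strain plus compound; vehicle-treated cultures serve as the 0% inhibition reference.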

Experiment [6] in a line: NCI Yeast Anticancer Drug Screen. Data for the mlh1 rad18 strain (AID 175). As to conditions: S. cerevisiae mlh1 rad18 strain growth inhibition; at 50.0 µM; hits give high values. In outline:
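Yeast w/ defined DNA-repair lesions; compound exposure; growth vs vehicle controls → % inhibition.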

Compounds without any hit were thinned out: in the full panel of roughly 79,000, 15% have a hit. Values without a mark were called inactive. The source made the active and inactive calls. Cut-off read from the data, not from the text of the source: active = growth inhibition above about 70%; inactive = the rest.

With `CC(=O)C1=C(C)N2C(=NC3=C(CCc4ccccc43)C2c2cccc(Br)c2)S1` (stereo not given), the growth inhibition in experiment [1] was 12.4%; in experiment [2], -27.4%; in experiment [3] it was -19.4%; in experiment [4], 3.2%; in experiment [5], -7.5%; in experiment [6] it was -20.5%.
For `COc1c(O)ccc(C2=Cc3ccc(O)cc3OC2)c1OC`, the growth inhibition in experiment [1] was 80.2% (active); in experiment [2] it was 91.5% (active); in experiment [3] it was 88.2% (active); in experiment [4] it was 88.3% (active); in experiment [5] it was 88.7% (active); in experiment [6], -25.6%.
In the case of `COc1c2c(c3c(c1OC)c(=O)c1ccccc1n3C)OCO2`, the growth inhibition in experiment [1] was 6.25%; in experiment [2] it was 10.8%; in experiment [3], 16.8%; in experiment [4] it was 8.5%; in experiment [5], 8.8%; in experiment [6], 13.2%.
With `C/C(O)=C/c1nc2sc(C)c(C)c2c(=O)s1`, the growth inhibition in experiment [1] is 14.4%; in experiment [2] it was 9.35%; in experiment [3], 9.85%; in experiment [4] it was 5.5%; in experiment [5], 15.2%; in experiment [6], -16.5%.
Take `COc1ccc2c(c1)N(C(C)=O)CN1C(=O)CCC21` (stereo not given): the growth inhibition in experiment [1] was -10.4%; in experiment [2], 1.25%; in experiment [3], -1.25%; in experiment [4] it was 21.8%; in experiment [5] it was 6.85%; in experiment [6] it was -66%.
With `COC(=O)C(=O)C(C(=O)C(=O)Nc1ccccc1OC)c1nc2ccc([N+](=O)[O-])cc2[nH]c1=O` (stereo not given), the growth inhibition is 16.4% in experiment [1]; 19.4% in experiment [2]; 10.9% in experiment [3]; -19.6% in experiment [4]; 36.1% in experiment [5]; 21.6% in experiment [6].
For `Cc1ccc(/C=N/Nc2ccccn2)s1`, the growth inhibition in experiment [1] is -10.9%; in experiment [2], -12.5%; in experiment [3] it was -2%; in experiment [4], 11.4%; in experiment [5], -11.2%; in experiment [6], 0.7%.
As to `NC(=S)Nc1[nH]c(=S)nc2c1SC1=N/C(=C\c3ccco3)C(=O)N12`, the growth inhibition was 7.45% in experiment [1]; -13.6% in experiment [2]; 25.5% in experiment [3]; 18.1% in experiment [4]; 33.9% in experiment [5]; 28.2% in experiment [6].
Regarding `COc1cc([C@H]2OC[C@@H]3C(c4cc(OC)c5c(c4)OCO5)OC[C@H]23)cc(OC)c1OC` (stereo not given in full), the growth inhibition in experiment [1] is -8.65%; in experiment [2], -34.6%; in experiment [3], -26.9%; in experiment [4], 21%; in experiment [5] it was -1.35%; in experiment [6], -53.1%.
Consider `COc1cc2oc3c(c(=O)c2c(O)c1/C=C/C(C)C)CCC(C)(C)Oc1cc(O)ccc1-3`, for which the growth inhibition in experiment [1] was 22.6%; in experiment [2], 11.1%; in experiment [3], 49%; in experiment [4] it was 47.3%; in experiment [5], 39.5%; in experiment [6], -26.4%.
As to `COC(=O)C(C(=O)C(=O)Nc1c(C)cccc1C(C)(C)C)c1nc2ccc(Cl)cc2[nH]c1=O` (stereo not given), the growth inhibition is -7.9% in experiment [1]; -26.9% in experiment [2]; -2.25% in experiment [3]; 16.9% in experiment [4]; -3.5% in experiment [5]; 12.7% in experiment [6].
Regarding `c1ccc(N(c2ccccc2)c2ccccc2)cc1`, the growth inhibition in experiment [1] is 5%; in experiment [2], -14.7%; in experiment [3] it was 1.9%; in experiment [4], 7.1%; in experiment [5], -10.4%; in experiment [6], 4.05%.
As to `CC/C(Cl)=N\OC(=O)Nc1ccc(OC)cc1`, the growth inhibition in experiment [1] is -5.35%; in experiment [2] it was -16.1%; in experiment [3] it was -3.3%; in experiment [4], 2.6%; in experiment [5], 1.15%; in experiment [6], -68.8%.
Consider `CC(=O)C1=C(C)N2C(=NC3=C(CCc4ccccc43)C2c2ccc(Cl)cc2)S1` (stereo not given), for which the growth inhibition in experiment [1] was 25.9%; in experiment [2], -14.6%; in experiment [3] it was 6.85%; in experiment [4], 6.25%; in experiment [5] it was -6.9%; in experiment [6], 1.5%.
As for `CCOC(=O)C(=O)C(CCC(=O)c1ccc2ccccc2c1O)C(=O)OCC` (stereo not given), the growth inhibition in experiment [1] is 2.6%; in experiment [2], -1.65%; in experiment [3] it was -2.9%; in experiment [4], 4.25%; in experiment [5] it was 0.5%; in experiment [6], -35.9%.
On to `CNc1nc2c(C)ccc3[nH]c(N(C)C)nc3c-2n1`, for which the growth inhibition in experiment [1] was 14.2%; in experiment [2] it was -32.8%; in experiment [3], 11.3%; in experiment [4], 8.1%; in experiment [5], 4.65%; in experiment [6] it was -10.9%.
`COc1ccc(CC2C(=O)NC(=O)NC2=O)cc1OCc1ccccc1`: the growth inhibition is 14.7% in experiment [1]; -1.75% in experiment [2]; -14.1% in experiment [3]; -10% in experiment [4]; -17.4% in experiment [5]; -44.6% in experiment [6].
With `O=C(O)CCCC(=O)Nn1c(Cc2ccc(Cl)cc2)n[nH]c1=O`, the growth inhibition in experiment [1] is 7.75%; in experiment [2] it was -13.1%; in experiment [3], 34.5%; in experiment [4], -6.3%; in experiment [5], -7.15%; in experiment [6], -1.85%.
Take `NC(N)=Nc1ccc(CC(N)C(=O)O)cc1` (stereo not given): the growth inhibition in experiment [1] was -0.5%; in experiment [2], -18.8%; in experiment [3], -13.4%; in experiment [4], 15.2%; in experiment [5], -3.8%; in experiment [6], -25.6%.
Regarding `CCN(CC)C(=O)c1cccnc1`, the growth inhibition in experiment [1] is 0.8%; in experiment [2], -46.9%; in experiment [3], -33%; in experiment [4], 14.2%; in experiment [5], -20.4%; in experiment [6] it was 18.6%.

Source of the values: PubChem BioAssay (NCI).
